Data on 26 targets can be found in the supplement of paper PMC12067093, “Discovery and optimisation of a covalent ligand for TRIM25 and its application to targeted protein ubiquitination” (Chemical Science, 2025).

The full data set covers some 21,000 targets. This sample favours those with the largest changes.
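Note: competitive chemoproteomic profiling in live THP-1 cells with an iodoacetamide desthiobiotin (IA-DTB) probe, comparing probe-labelled peptide intensities in compound-treated cells against DMSO-treated controls.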

Sequence of UniProt Q9Y496 (Q9Y496 whole entry): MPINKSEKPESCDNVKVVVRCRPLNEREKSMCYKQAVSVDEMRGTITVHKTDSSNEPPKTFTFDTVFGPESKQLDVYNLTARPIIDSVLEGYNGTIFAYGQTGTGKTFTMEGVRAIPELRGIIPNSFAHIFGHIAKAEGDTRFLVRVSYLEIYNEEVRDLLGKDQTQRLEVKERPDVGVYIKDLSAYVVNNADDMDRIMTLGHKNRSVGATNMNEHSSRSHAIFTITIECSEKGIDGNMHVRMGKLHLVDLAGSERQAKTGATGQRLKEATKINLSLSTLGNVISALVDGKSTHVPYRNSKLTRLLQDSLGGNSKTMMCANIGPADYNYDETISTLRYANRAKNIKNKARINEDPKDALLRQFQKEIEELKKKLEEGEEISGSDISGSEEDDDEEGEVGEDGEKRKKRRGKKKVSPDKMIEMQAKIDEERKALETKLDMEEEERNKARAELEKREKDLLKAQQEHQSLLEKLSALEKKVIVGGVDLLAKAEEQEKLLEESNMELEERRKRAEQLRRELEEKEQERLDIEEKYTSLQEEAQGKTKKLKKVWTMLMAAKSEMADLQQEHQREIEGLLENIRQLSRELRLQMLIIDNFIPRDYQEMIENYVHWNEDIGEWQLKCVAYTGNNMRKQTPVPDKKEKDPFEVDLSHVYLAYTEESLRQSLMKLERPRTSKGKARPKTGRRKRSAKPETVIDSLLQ
Sequence of UniProt Q9Y2H2 (Q9Y2H2 whole entry, looked up): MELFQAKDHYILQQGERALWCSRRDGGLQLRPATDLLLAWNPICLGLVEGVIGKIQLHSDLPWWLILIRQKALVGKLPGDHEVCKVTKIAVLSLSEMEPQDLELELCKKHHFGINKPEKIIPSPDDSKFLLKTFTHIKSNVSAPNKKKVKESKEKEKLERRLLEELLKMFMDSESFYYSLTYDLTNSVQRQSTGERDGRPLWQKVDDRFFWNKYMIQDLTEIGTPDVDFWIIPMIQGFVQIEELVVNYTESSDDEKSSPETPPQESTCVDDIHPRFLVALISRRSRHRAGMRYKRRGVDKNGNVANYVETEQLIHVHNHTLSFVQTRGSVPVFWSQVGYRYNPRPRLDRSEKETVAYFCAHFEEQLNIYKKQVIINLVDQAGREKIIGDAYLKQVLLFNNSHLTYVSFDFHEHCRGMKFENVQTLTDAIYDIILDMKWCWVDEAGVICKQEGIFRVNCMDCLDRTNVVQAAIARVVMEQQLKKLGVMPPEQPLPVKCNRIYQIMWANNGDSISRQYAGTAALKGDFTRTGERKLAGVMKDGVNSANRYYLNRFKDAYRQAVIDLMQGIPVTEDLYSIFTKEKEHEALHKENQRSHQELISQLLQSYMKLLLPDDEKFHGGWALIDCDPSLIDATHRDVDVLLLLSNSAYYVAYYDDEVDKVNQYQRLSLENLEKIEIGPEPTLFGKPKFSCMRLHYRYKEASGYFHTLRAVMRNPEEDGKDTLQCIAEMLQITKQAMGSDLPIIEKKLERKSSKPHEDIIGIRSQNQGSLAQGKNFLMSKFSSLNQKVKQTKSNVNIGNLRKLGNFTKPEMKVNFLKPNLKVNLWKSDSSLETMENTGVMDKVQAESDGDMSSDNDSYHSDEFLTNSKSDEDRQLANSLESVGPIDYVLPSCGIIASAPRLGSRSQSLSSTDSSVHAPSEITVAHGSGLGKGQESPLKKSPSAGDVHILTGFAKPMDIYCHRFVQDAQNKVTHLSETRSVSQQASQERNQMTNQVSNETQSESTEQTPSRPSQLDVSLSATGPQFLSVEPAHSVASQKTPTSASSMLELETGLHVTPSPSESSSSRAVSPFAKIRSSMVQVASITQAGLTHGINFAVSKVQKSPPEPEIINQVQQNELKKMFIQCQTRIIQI
Sequence of UniProt P49916 (P49916 whole entry, looked up): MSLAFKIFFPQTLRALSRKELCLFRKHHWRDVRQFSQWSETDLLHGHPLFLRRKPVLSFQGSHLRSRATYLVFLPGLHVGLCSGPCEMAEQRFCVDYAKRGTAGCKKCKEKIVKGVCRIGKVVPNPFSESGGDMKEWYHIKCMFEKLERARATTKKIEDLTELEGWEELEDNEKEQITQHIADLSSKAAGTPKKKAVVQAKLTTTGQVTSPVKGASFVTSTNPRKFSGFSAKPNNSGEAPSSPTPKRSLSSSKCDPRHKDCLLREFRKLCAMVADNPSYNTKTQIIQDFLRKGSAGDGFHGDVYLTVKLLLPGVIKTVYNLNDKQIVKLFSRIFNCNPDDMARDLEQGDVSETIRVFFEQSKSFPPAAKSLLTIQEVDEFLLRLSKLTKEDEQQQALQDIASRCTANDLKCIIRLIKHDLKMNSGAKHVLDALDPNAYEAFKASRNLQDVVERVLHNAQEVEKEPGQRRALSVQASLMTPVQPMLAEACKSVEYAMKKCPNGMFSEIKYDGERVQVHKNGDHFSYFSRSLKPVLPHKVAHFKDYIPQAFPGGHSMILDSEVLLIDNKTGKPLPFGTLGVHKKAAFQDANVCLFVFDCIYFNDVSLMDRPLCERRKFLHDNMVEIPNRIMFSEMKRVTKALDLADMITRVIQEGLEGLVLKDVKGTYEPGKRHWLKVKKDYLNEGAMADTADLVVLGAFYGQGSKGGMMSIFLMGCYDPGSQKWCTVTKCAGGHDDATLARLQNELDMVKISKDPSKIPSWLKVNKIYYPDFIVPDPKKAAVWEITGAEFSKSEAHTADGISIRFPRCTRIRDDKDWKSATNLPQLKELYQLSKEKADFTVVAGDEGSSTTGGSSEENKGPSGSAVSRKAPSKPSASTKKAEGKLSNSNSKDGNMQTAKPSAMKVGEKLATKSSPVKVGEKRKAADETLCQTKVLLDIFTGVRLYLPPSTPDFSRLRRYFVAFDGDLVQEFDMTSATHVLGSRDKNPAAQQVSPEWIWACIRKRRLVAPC
Sequence of UniProt O60711 (O60711 whole entry, looked up): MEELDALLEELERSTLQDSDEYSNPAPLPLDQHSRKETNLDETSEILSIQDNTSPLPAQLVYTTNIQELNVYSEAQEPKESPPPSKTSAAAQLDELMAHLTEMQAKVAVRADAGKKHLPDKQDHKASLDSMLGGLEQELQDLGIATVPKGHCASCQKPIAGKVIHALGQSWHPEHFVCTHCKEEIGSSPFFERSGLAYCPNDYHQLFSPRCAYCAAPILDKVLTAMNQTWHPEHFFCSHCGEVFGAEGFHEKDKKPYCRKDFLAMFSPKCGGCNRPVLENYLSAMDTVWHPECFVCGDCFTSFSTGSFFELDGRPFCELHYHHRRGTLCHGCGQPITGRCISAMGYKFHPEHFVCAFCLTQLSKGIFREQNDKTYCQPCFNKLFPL
Sequence of UniProt O14920 (O14920 whole entry, looked up): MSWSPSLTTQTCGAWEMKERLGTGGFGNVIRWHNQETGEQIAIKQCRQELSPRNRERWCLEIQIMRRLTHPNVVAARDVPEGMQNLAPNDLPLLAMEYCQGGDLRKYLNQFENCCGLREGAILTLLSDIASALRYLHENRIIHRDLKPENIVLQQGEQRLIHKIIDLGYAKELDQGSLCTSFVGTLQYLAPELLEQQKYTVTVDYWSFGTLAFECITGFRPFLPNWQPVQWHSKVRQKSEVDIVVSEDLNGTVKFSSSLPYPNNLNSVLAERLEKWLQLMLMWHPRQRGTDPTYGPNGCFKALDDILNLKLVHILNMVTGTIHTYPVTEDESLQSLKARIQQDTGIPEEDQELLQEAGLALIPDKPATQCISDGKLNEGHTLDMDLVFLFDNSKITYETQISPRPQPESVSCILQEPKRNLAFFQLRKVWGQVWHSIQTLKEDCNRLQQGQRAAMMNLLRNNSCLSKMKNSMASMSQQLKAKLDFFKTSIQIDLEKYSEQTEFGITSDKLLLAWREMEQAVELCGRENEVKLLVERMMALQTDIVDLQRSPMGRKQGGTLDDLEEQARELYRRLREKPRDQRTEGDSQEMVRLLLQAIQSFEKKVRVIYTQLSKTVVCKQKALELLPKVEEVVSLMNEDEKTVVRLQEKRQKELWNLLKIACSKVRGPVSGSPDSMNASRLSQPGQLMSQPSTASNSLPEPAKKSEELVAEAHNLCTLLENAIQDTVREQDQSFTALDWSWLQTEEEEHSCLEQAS
Sequence of UniProt P52294 (P52294 whole entry, looked up): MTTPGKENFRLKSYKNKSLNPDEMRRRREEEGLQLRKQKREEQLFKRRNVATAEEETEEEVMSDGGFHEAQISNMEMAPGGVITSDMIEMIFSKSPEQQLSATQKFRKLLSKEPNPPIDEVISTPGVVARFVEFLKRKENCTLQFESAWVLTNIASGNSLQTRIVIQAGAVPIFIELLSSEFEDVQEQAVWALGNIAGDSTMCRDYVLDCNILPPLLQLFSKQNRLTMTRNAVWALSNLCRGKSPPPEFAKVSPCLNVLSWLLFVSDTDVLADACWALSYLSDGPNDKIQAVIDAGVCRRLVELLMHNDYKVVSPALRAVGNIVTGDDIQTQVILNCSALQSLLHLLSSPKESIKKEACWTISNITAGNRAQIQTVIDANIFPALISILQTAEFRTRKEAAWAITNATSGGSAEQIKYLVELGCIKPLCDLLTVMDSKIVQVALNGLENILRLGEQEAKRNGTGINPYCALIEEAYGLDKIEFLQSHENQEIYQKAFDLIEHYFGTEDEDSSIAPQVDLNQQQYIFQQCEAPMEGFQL
Sequence of UniProt P48059 (P48059 whole entry, looked up): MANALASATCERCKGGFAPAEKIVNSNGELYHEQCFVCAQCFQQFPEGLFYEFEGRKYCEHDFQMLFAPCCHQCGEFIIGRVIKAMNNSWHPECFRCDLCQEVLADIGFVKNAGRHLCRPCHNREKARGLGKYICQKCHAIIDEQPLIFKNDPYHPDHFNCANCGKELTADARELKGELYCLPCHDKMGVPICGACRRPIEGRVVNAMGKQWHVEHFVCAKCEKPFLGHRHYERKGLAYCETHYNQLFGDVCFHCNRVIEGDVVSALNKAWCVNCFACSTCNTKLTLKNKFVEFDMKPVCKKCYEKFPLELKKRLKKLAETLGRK

Compound in the first test: CC1Cc2ccccc2N1C(=O)C1CCCN(C1)C(=O)CCl (mixture of isomers) [TRIM25 ligand 11 (diastereomer mixture)]
As to the kind of experiment: probe-labelled cysteine peptide fold change vs DMSO (competition) (log2 fold change); higher = less target engagement (more negative = stronger competition). The note with it: 10 µM; THP-1; incubation time: 4 h.
In the case of “INPP5F_Q9Y2H2_725_DTLQCIAEMLQITK (UniProt Q9Y2H2)”, the “probe-labelled cysteine peptide fold change” value turned out to be 0.173.
On to “LANCL2_Q9NS86_367_GYGICHGTAGNGYSFLSLYR (UniProt Q9NS86)”, for which the “probe-labelled cysteine peptide fold change” value was determined as 0.0845.
In the case of “LRRC8C_Q8TDW0_599_MTNLTELELVHCDLER (UniProt Q8TDW0)”, the “probe-labelled cysteine peptide fold change” value worked out at 0.076.
As to “IGF2R_P11717_1783_TSECDFVFEWETPVVCPDEVR (UniProt P11717)”, the “probe-labelled cysteine peptide fold change” value was -0.144.
Turning to “LGALS1_P09382_3_ACGLVASNLNLKPGECLR (UniProt P09382)”, the “probe-labelled cysteine peptide fold change” value is -0.0986.
Same read-out and setting: the figure for “LPXN_O60711_155_GHCASCQK (UniProt O60711)” is 0.00581.
Turning to “LIMS1_P48059_193+196_MGVPICGACR (UniProt P48059)”, the “probe-labelled cysteine peptide fold change” value is -0.089.
The same measure, in the same setting: the figure for “IARS2_Q9NSE4_819_SCQTALVEILDVIVR (UniProt Q9NSE4)” is 0.153; for “KDM3A_Q9Y4C1_814_PACPASTSPLNWLADLTSGNVNK (UniProt Q9Y4C1)” it is 0.0136; for “LIG3_P49916_499_KCPNGMFSEIKYDGER (UniProt P49916)” it is 0.24.
With “KIF22_Q14807_201_VLDLLDPASGDLVIREDCR (UniProt Q14807)”, the “probe-labelled cysteine peptide fold change” value is -0.154.
Same read-out and setting: next, “KPNA1_P52294_424_YLVELGCIK (UniProt P52294)”: 0.213.
The same measure, in the same setting: the figure for “KNTC1_P50748_911_IIDLIDREQGEDCLLLLK (UniProt P50748)” is 0.282.
Turning to “LIMS3_P0CW19-2_121+132_KYCEHDFQMLFAPCCHQCGEFIIGR<|>LIMS1_P48059_59+70_KYCEHDFQMLFAPCCHQCGEFIIGR (UniProt P48059+P0CW19)”, the “probe-labelled cysteine peptide fold change” value was -0.18.
On to “INTS6L_Q5JSJ4_745_NCSLSVDDQK (UniProt Q5JSJ4)”, for which the “probe-labelled cysteine peptide fold change” value was 0.156.
For “KIF3A_Q9Y496_230_SHAIFTITIECSEK (UniProt Q9Y496)”, the “probe-labelled cysteine peptide fold change” value is 0.112.
For “KIAA1958_Q8N8K9_246_PKPQTHAGPSCVGSAK (UniProt Q8N8K9)”, the “probe-labelled cysteine peptide fold change” value is -0.0886.
The same measure, in the same setting: the figure for “ITSN2_Q9NZM3_1429_ENSDRLEWIQAHVQCEGLAEQLIFNSLTNCLGPR (UniProt Q9NZM3)” is -0.507; for “LGALS1_P09382_17_ACGLVASNLNLKPGECLR (UniProt P09382)” it is -0.0469; for “IVD_P26440_136_ASGAVGLSYGAHSNLCINQLVR (UniProt P26440)” it is 0.0597.
“IKBKB_O14920_524_EMEQAVELCGR (UniProt O14920)”: the “probe-labelled cysteine peptide fold change” value is 0.182.
As for “ITGB2_P05107_386_VTYDSFCSNGVTHR (UniProt P05107)”, the “probe-labelled cysteine peptide fold change” value came to 0.0533.
The same measure, in the same setting: the figure for “KLHL26_Q53HC5_383_SGEGAVDACYR (UniProt Q53HC5)” is 0.33.
For the target “ITGB2_P05107_481_NCECQTQGR (UniProt P05107)”, the “probe-labelled cysteine peptide fold change” value is -0.17.
As to “IGF2R_P11717_149_TLGTPEFVTATECVHYFEWR (UniProt P11717)”, the “probe-labelled cysteine peptide fold change” value was -0.0703.
Same read-out and setting: next, “IRF3_Q14653_267_HVLSCLGGGLALWR (UniProt Q14653)”: -0.17.

The test is the same for the next values; noted with them: 50 µM; THP-1; incubation time: 4 h.
In the case of “INPP5F_Q9Y2H2_725_DTLQCIAEMLQITK (UniProt Q9Y2H2)”, the “probe-labelled cysteine peptide fold change” value is 0.242.
Same read-out and setting: the figure for “LANCL2_Q9NS86_367_GYGICHGTAGNGYSFLSLYR (UniProt Q9NS86)” is -0.0445.
Still for that read-out and setting: next, “LRRC8C_Q8TDW0_599_MTNLTELELVHCDLER (UniProt Q8TDW0)”: 0.0824.
The same measure, in the same setting: next, “IGF2R_P11717_1783_TSECDFVFEWETPVVCPDEVR (UniProt P11717)”: -0.672; “LGALS1_P09382_3_ACGLVASNLNLKPGECLR (UniProt P09382)”: -0.246; “LPXN_O60711_155_GHCASCQK (UniProt O60711)”: 0.145.
Consider “LIMS1_P48059_193+196_MGVPICGACR (UniProt P48059)”, for which the “probe-labelled cysteine peptide fold change” value is -0.114.
The same measure, in the same setting: next, “IARS2_Q9NSE4_819_SCQTALVEILDVIVR (UniProt Q9NSE4)”: -0.107; “KDM3A_Q9Y4C1_814_PACPASTSPLNWLADLTSGNVNK (UniProt Q9Y4C1)”: -0.377.
Same read-out and setting: next, “LIG3_P49916_499_KCPNGMFSEIKYDGER (UniProt P49916)”: 0.59; “KIF22_Q14807_201_VLDLLDPASGDLVIREDCR (UniProt Q14807)”: -0.158; “KPNA1_P52294_424_YLVELGCIK (UniProt P52294)”: 0.184.
Still for that read-out and setting: the figure for “KNTC1_P50748_911_IIDLIDREQGEDCLLLLK (UniProt P50748)” is 0.137; for “LIMS3_P0CW19-2_121+132_KYCEHDFQMLFAPCCHQCGEFIIGR<|>LIMS1_P48059_59+70_KYCEHDFQMLFAPCCHQCGEFIIGR (UniProt P48059+P0CW19)” it is -0.291; for “INTS6L_Q5JSJ4_745_NCSLSVDDQK (UniProt Q5JSJ4)” it is -0.0158.
For “KIF3A_Q9Y496_230_SHAIFTITIECSEK (UniProt Q9Y496)”, the “probe-labelled cysteine peptide fold change” value is -0.0259.
On the same count and under the same terms, the figure for “KIAA1958_Q8N8K9_246_PKPQTHAGPSCVGSAK (UniProt Q8N8K9)” is -0.293.
Turning to “ITSN2_Q9NZM3_1429_ENSDRLEWIQAHVQCEGLAEQLIFNSLTNCLGPR (UniProt Q9NZM3)”, the “probe-labelled cysteine peptide fold change” value was -0.633.
As for “LGALS1_P09382_17_ACGLVASNLNLKPGECLR (UniProt P09382)”, the “probe-labelled cysteine peptide fold change” value was -0.0291.
Same read-out and setting: the figure for “IVD_P26440_136_ASGAVGLSYGAHSNLCINQLVR (UniProt P26440)” is -0.151; for “IKBKB_O14920_524_EMEQAVELCGR (UniProt O14920)” it is 0.0969; for “ITGB2_P05107_386_VTYDSFCSNGVTHR (UniProt P05107)” it is -0.0395.
As for “KLHL26_Q53HC5_383_SGEGAVDACYR (UniProt Q53HC5)”, the “probe-labelled cysteine peptide fold change” value worked out at 0.211.
Consider “ITGB2_P05107_481_NCECQTQGR (UniProt P05107)”, for which the “probe-labelled cysteine peptide fold change” value is -0.216.
Same read-out and setting: the figure for “IGF2R_P11717_149_TLGTPEFVTATECVHYFEWR (UniProt P11717)” is -0.305.
On to “IRF3_Q14653_267_HVLSCLGGGLALWR (UniProt Q14653)”, for which the “probe-labelled cysteine peptide fold change” value stood at 0.346.
